Measurements reported in PubChem BioAssay (Tox21).
“And” between values parts separate entries of the source, which are not always exact repeats. Equal values may be shown once. Results filed as inconclusive are left out. Entries that show only a call come without a potency. Some structures have more than one record in an assay (separate samples or runs), and their calls can disagree. The source made the active and inactive calls. Unless noted, calls follow the shape of the dose curve; as a rule, active = well fitted curve in the direction sought with a large enough effect in the repeat runs; inconclusive = weak or mixed curves; inactive = no such curve, though single readings can be large; an effect the other way counts as inactive or inconclusive.

How the values were obtained:
[1] = qHTS assay to identify small molecule antagonists of the androgen receptor (AR) signaling pathway using the MDA cell line in the presence of 0.5 nM R1881 - cell viability counter screen (AID 1259242); also: nearly all actives have a fitted effect of over 45% in size; also: potency is read from the fitted curve at half-maximal effect
In short: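 Live-cell protease activity was measured by CellTiter-Fluor fluorescence after 30 min. Before that, MDA-kb2 MMTV-luciferase cells had 16 hr at 37C without CO2, exposed to test compounds and 0.5 nM R1881 final.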

[2] = qHTS assay to identify small molecule phospholipidosis (PLD) inducers (AID 1259344; active = well fitted curve in the direction sought with a large enough effect; an effect the other way counts as inactive or inconclusive)
In short: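 Phospholipid accumulation was scored by imaging: fixed, Hoechst-counterstained HepG2 cells stained with LipidTOX Red after 24 h compound exposure at 37 C. Read-outs were pit count and pit intensity per well or per cell, with amiodarone and DMSO controls.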

[3] = qHTS assay to identify small molecule HDAC inhibitors (AID 1259364); also: top concentration of the series differs between compounds; nearly all actives have a fitted effect of over 45% in size
In short: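 Luminescence read after 30 min room-temperature HDAC-Glo incubation measures cellular class I/II HDAC activity. Compounds were applied for 2 hr at 37 C to HCT-116 wild-type cells seeded the day before.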

[4] = qHTS assay to identify small molecule HDAC inhibitors - cell viability counter screen (AID 1259365); also: series mostly up to about 92 µM; nearly all actives have a fitted effect of over 50% in size
In short: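 After overnight seeding at 1,500 cells per well, wild-type HCT-116 cultures took up compounds in DMSO for 2hr at 37 C. Viable cell content came from luminescence with CellTiter-Glo.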

[5] = qHTS assay to identify small molecule agonists of the sonic hedgehog signaling (Shh) pathway - cell viability counter screen (AID 1259366); also: nearly all actives have a fitted effect of over 50% in size; also: potency is read from the fitted curve at half-maximal effect
In short: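 Same-well cytotoxicity read. Gli1-Luc reporter 3T3 cells; compounds 24hr, 37C/5% CO2; CellTiter-Fluor fluorescence.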

[6] = qHTS assay to identify small molecule agonists of the sonic hedgehog signaling (Shh) pathway (AID 1259368; calls by dose curve;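 also: NIH/3T3-derived 3T3Gli1-Luc cells carrying a stable Gli1-driven firefly luciferase reporter; series mostly up to about 92 µM; nearly all actives have a fitted effect of over 15% in size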)
In short: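 Luminescence was read after 30 min at room temperature with luciferase reagent. Before that, 3T3Gli1-Luc cells (NIH/3T3 clone, stable Gli1-Luc reporter; 2,000/well) were exposed to compounds for 24 hr at 37C, 5% CO2, compounds being added 4 hr post-plating.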

[7] = qHTS assay to identify small molecule antagonists of the sonic hedgehog signaling (Shh) pathway (AID 1259369; calls by dose curve; also: nearly all actives have a fitted effect of over 45% in size; also: potency is read from the fitted curve at half-maximal effect)
In short: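 Antagonist mode: compound added to 3T3 Gli1-Luc cells followed by conditioned-medium stimulation, 24 h at 37 C, 5% CO2. Inhibition taken as loss of Gli1-driven luciferase luminescence.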

[8] = qHTS assay to identify small molecule agonists of the androgen receptor (AR) signaling pathway in the presence of an antagonist - cell viability counter screen (AID 1259379); also: nearly all actives have a fitted effect of over 25% in size; also: potency is read from the fitted curve at half-maximal effect
In short: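 Cytotoxicity counter-screen run in the same wells as the nilutamide-challenged (3.0 µM final) AR agonist assay in MDA-kb2 cells. Compounds tested at 15 concentrations for 16 h, 37 °C without CO2; CellTiter-Fluor fluorescence read.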

[9] = qHTS assay to identify small molecule agonists of the estrogen receptor beta (ER-beta) signaling pathway - cell viability counter screen (AID 1259380); also: nearly all actives have a fitted effect of over 30% in size; also: potency is read from the fitted curve at half-maximal effect
In short: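 Cell viability counter screen: CellTiter-Glo luminescence (30 min, room temperature) measured in the same wells as the beta-lactamase readout, after 16 hr compound exposure at 37C of ER-beta-bla HEK293T cells in 2% charcoal-stripped FBS medium.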

[10] = qHTS assay to identify small molecule antagonists of the estrogen receptor beta (ER-beta) signaling pathway - cell viability counter screen (AID 1259382); also: nearly all actives have a fitted effect of over 55% in size; also: potency is read from the fitted curve at half-maximal effect
In short: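 Cytotoxicity was measured in the same wells by CellTiter-Glo luminescence after 30 min at room temperature. Cells were ER-beta-bla HEK293T in charcoal-stripped serum, given compound together with 1 nM E2 and incubated 16 h at 37C.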

[11] = qHTS assay to identify small molecule agonists of the estrogen receptor alpha (ER-alpha) signaling pathway in the presence of an antagonist - cell viability counter screen (AID 1259386); also: nearly all actives have a fitted effect of over 30% in size; also: potency is read from the fitted curve at half-maximal effect
In short: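 Compounds tested at 15 concentrations for 22 h at 37C alongside 10.0nM (final) ICI-182,780 antagonist, in VM7Luc4E2 cells grown in phenol red-free, charcoal-stripped medium. Viability read by CellTiter-Fluor fluorescence after 1 h reagent incubation.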

[12] = target: Estrogen receptor beta (Homo sapiens) (UniProt Q92731); experiment: qHTS assay to identify small molecule agonists of the estrogen receptor beta (ER-beta) signaling pathway (AID 1259377; active = well fitted activation curve with a large enough effect in the signal ratio in the repeat runs, not every such curve was filed as active; the % refers to the signal ratio)
Sequence of Estrogen receptor beta (Homo sapiens) (Q92731 whole entry, looked up): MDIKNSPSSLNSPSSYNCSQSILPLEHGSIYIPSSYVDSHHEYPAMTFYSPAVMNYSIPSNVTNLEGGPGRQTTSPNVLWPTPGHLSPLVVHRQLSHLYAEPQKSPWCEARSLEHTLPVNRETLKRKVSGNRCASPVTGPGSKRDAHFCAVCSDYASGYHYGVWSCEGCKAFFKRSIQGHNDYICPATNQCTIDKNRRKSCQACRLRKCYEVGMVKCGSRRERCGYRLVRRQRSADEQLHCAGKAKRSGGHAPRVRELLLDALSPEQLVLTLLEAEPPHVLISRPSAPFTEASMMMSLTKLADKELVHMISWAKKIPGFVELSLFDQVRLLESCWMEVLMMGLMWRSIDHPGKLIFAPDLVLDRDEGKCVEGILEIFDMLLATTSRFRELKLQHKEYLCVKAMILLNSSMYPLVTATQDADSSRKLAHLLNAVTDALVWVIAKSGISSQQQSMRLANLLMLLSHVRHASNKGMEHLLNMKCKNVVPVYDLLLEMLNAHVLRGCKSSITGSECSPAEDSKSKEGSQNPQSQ
In short: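 Read-out: beta-lactamase FRET fluorescence. Cell line: ER-beta-UAS-bla HEK293T in 2% charcoal-stripped FBS. Exposure: 16 hr at 37C. Substrate step: 2 h at room temperature.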

[13] = qHTS assay to identify small molecule antagonists of the sonic hedgehog signaling (Shh) pathway - cell viability counter screen (AID 1259367); also: nearly all actives have a fitted effect of over 55% in size
In short: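 Viability was read by CellTiter-Fluor fluorescence in the same wells, reagent added 23 hr into compound treatment and incubated 1 hr at 37C. The 3T3 Gli1-Luc reporter cells (2,000/well) received conditioned medium after compound and ran 24 hr.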

[14] = target: Estrogen receptor beta (Homo sapiens) (UniProt Q92731); experiment: qHTS assay to identify small molecule antagonists of the estrogen receptor beta (ER-beta) signaling pathway (AID 1259378; active = well fitted inhibition curve with a large enough effect in the signal ratio in the repeat runs, not every such curve was filed as active; the % refers to the signal ratio)
In short: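 Antagonist mode: compounds added to beta-lactamase reporter HEK293T ER-beta-UAS cells stimulated with E2 (1nM final), 16 hr at 37C. LiveBLAzer B/G FRET substrate, 2 hours room temperature, fluorescence read-out.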

[15] = qHTS assay to identify small molecule agonists or antagonists of the thyroid stimulating hormone receptor (TSHR) signaling pathway - wild type cell line counter screen (AID 1259384; calls by dose curve)
In short: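 Counter screen in untransfected Hek293: compounds (15-point titration, triplicate) plus phosphodiesterase inhibitor Ro20-1724 added after 18 h plating; 30 min RT. Intracellular cAMP via competitive d2/cryptate immunoassay, 1 h incubation.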

[16] = target: Thyrotropin receptor (Homo sapiens) (UniProt P16473); experiment: qHTS assay to identify small molecule antagonists of the thyroid stimulating hormone receptor (TSHR) signaling pathway (AID 1259385; calls by dose curve; also: nearly all actives have a fitted effect of over 20% in size; also: potency is read from the fitted curve at half-maximal effect)
Sequence of Thyrotropin receptor (Homo sapiens) (P16473 whole entry, looked up): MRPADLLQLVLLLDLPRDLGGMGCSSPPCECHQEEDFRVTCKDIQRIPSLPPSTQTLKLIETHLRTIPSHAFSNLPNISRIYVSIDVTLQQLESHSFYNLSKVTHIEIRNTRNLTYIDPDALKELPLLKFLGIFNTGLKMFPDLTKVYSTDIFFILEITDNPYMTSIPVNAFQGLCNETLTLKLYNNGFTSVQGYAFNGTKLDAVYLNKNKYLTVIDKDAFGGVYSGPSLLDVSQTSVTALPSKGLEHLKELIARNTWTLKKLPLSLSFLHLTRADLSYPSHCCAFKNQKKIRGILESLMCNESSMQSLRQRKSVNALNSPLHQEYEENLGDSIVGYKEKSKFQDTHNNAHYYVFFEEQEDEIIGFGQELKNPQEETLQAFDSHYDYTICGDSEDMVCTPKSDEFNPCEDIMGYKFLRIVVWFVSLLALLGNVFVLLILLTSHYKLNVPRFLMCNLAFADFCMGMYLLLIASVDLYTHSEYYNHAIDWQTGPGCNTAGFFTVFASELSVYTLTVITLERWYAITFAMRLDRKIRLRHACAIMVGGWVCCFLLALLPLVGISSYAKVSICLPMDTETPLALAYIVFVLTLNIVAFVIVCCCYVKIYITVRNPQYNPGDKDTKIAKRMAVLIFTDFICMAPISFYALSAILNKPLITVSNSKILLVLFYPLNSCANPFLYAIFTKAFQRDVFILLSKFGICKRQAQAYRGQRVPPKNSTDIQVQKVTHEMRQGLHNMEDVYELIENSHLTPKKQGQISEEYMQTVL
In short: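 Antagonist mode: compound-treated TSHR-expressing HEK293 cells were stimulated with 1.5 ng/mL TSH (final) in presence of Ro20-1724 for 30 min at RT. HTRF cAMP detection after 1 h; each compound tested at 15 concentrations, triplicate.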

[17] = target: Estrogen receptor (Homo sapiens) (UniProt P03372); experiment: qHTS assay to identify small molecule antagonists of the estrogen receptor alpha (ER-alpha) signaling pathway using the BG1 cell line in the presence of 0.1 nM 17-beta-estradiol (AID 1259244); also: nearly all actives have a fitted effect of over 50% in size; also: potency is read from the fitted curve at half-maximal effect
Sequence of Estrogen receptor (Homo sapiens) (P03372 whole entry, looked up): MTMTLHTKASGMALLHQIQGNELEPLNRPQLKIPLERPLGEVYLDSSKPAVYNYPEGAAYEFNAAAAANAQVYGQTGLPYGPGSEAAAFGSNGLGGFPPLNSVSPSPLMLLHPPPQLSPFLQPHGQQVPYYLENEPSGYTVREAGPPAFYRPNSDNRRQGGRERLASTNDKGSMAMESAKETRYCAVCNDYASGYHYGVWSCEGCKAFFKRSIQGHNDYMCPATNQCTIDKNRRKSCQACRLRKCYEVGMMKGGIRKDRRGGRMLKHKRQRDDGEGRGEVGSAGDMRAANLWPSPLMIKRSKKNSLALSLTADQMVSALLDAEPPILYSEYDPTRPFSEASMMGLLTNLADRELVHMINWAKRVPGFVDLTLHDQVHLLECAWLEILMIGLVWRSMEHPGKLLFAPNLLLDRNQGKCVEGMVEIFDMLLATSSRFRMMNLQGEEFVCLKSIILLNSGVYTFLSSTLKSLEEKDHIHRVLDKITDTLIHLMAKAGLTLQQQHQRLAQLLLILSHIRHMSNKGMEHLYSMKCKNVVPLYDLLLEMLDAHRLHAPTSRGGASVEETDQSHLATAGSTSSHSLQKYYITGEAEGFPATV
In short: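 Luciferase luminescence (ONE-Glo, 30 min at room temperature) was read after 22 hr at 37C exposure to compounds plus 17beta-estradiol at 0.1 nM final. Cells were VM7Luc4E2 with endogenous ER-alpha and an ERE-driven luciferase, pre-cultured 5 days in hormone-depleted medium.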

[18] = target: Estrogen receptor (Homo sapiens) (UniProt P03372); experiment: qHTS assay to identify small molecule agonists of the estrogen receptor alpha (ER-alpha) signaling pathway in the presence of an antagonist (AID 1259383; calls by dose curve; also: top concentration of the series differs between compounds; nearly all actives have a fitted effect of over 15% in size)
In short: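 Agonist-mode confirmation run in the presence of 10.0nM (final) ICI-182,780 antagonist. The reporter was ERE-driven luciferase in VM7Luc4E2 cells, grown in charcoal-stripped serum. Cells were exposed to 15-concentration compound series for 22hr, then ONE-Glo luminescence was read.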

Row | Structure (SMILES) | Potency [1] | Potency [2] | Potency [3] | Potency [4] | Potency [5] | outcome [6] | Potency [7] | Potency [8] | Potency [9] | Potency [10] | Potency [11] | Potency [12] | Potency [13] | Potency [14] | Potency [15] | Potency [16] | PLD induction [2] | Potency [17] | Potency [18]
1 | C[C@](N)(Cc1ccc(O)c(O)c1)C(=O)O | inactive | inactive | inactive | inactive | inactive | inactive | inactive | inactive | inactive | inactive | inactive and 54.3 µM (active) |  |  |  |  |  |  |  | 
2 | Nc1c(N=Nc2ccc(-c3ccc(N=Nc4cc(S(=O)(=O)O)c5ccccc5c4N)cc3)cc2)cc(S(=O)(=O)O)c2ccccc12 | 27.3 µM (active) | inactive | inactive | inactive | 17.2 µM (active) | inactive | inactive | 24.3 µM (active) |  |  | 17.2 µM (active) | inactive |  |  |  |  |  |  | 
3 | CN(C)CCOC(C)(c1ccccc1)c1ccccn1 (configuration not stated) | inactive | inactive | inactive | inactive | inactive | inactive | inactive | inactive | inactive | inactive | inactive | inactive | inactive | inactive | inactive | inactive |  |  | 
4 | C1=CC2C3C=CC(C3)C2C1 (configuration not stated) | inactive |  | inactive | inactive | inactive | inactive |  | inactive | inactive |  | inactive |  |  | inactive | inactive |  | -3.38% [at 3.15 µM] (inactive) |  | 
5 | Cc1cccc(C)c1 | inactive |  | inactive | inactive | inactive | inactive | inactive | inactive | inactive | inactive | inactive |  |  |  | inactive | inactive |  | inactive | inactive
6 | CN1CCc2cccc3c2[C@H]1Cc1ccc(O)c(O)c1-3 | 55 µM (active) and 22.8 µM (active) | inactive | inactive |  | 27.6 µM (active) and 22.8 µM (active) | inactive | 2.87 µM (active) and 18.8 µM (active) | 55 µM (active) and 22.8 µM (active) and 26.6 µM (active) | 55 µM (active) and 20.4 µM (active) |  | 49.1 µM (active) and 22.8 µM (active) and 26.6 µM (active) |  |  |  | inactive | inactive |  | 49.1 µM (active) and 11.9 µM (active) | inactive
7 | COc1ccc2cc(S(=O)(=O)N[C@H](CC(=O)N[C@H](Cc3ccc(CN4[C@H](C)CCC[C@@H]4C)cc3)C(=O)N(C)C(C)C)c3ccc4c(c3)OCO4)ccc2c1 | 46 µM (active) |  | inactive | inactive | 25.8 µM (active) | inactive | inactive | 51.6 µM (active) | 18.3 µM (active) |  | 36.5 µM (active) |  |  |  | inactive | 57.9 µM (active) |  | 51.6 µM (active) | inactive
8 | CC(C)c1c(C(=O)Nc2ccccc2)c(-c2ccccc2)c(-c2ccc(F)cc2)n1CC[C@@H](O)C[C@@H](O)CC(=O)O | inactive | inactive | inactive | inactive | inactive | inactive | inactive | inactive | 11.7 µM (active) and 25.5 µM (active) | 13.2 µM (active) and 32.1 µM (active) | inactive |  | inactive |  | inactive | inactive |  |  | 
